Reference: PubChem BioAssay (NCI)
About 83,000 compounds went through this panel and 20% of them were active in at least one assay; those are over-represented in the sample as a whole.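 Testing used 96-well plates and a 48-hour single-concentration exposure. Example: -40 means 40% of the starting cells died.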 Unmarked numbers belong to inactive results. Calls of active or inactive are those of the source. The calls were made as follows: active = growth percent below 10; inactive = the rest.

Tested on: UO-31 renal
Assay: NCI-60 one-dose screen, 48 h (100 = growth as untreated, 0 = no growth, -100 = all killed)
Conditions: 10 µM unless noted

| Compound | growth |
| --- | --- |
| COc1ccc2c(c1)OC13Oc4cc(OC)ccc4C=C1CCCCC3=C2 | 84.7% |
| COc1ccc(C(C)c2cc(OC)c(OC)c(OC)c2)cc1 (stereo not drawn) | 47.3% |
| COc1ccc([C@H]2[C@@H](F)C(=O)N2c2cc(OC)c(OC)c(OC)c2)cc1F | 43.2% |
| Cc1cc(Nc2nc(SCc3ccc(C(=O)Nc4ccc(F)cc4N)cc3)nn3cccc23)n[nH]1 | 31% |

Tested on: TK-10 renal
Assay: as above
Conditions: 10 µM unless noted

| Compound | growth |
| --- | --- |
| COc1ccc2c(c1)OC13Oc4cc(OC)ccc4C=C1CCCCC3=C2 | 86.8% |
| C/C(=N/Nc1nc2ccccc2n1C)c1ccccn1 | 36.8% |
| Cc1nc2sc(C(=O)Nc3cccc4ccccc34)c(N)c2cc1C(C)O (stereo not drawn) | 75.2% |
| N#Cc1c(-c2ccc(F)cc2)c(C#N)c2c(C#N)c(N)nn2c1N | 86.4% |
| CCOc1ccc(C2N(c3cc(OC)c(OC)c(OC)c3)C(=O)C2(F)F)cc1 (stereo not drawn) | 103% |
| CCOc1ccccc1C(=O)/C=C/c1cc2ccccc2[nH]c1=O | 15% |
| Cc1ccc(C2=N[C@H]3CCC[C@@H]3N(c3ccccc3)C(C(Cl)Cl)=N2)cc1 | 100% |
| COc1cc(/C=C/CO)cc(OC)c1O[C@@H]1O[C@H](CO)[C@@H](O)[C@H](O)[C@H]1O | 98.7% |
| COc1ccc(C(=S)c2cc(OC)c(OC)c(OC)c2)cc1OC(=O)CCl | 65.2% |
| O=C1CCC23OC(c4ccccc4N12)C(O)C(O)C3O (stereo not drawn) | 89.1% |
| COc1cc(/C=C/C(=O)c2cccs2)ccc1OCc1ccc(Cl)nc1 | 111% |
| O=c1c2ccccc2oc2ccc(OCCCCCN3CCCCCC3)cc12 | 72.2% |
| C=C1C(=O)O[C@H]2[C@H]1CC/C(COC(=O)NCC(=O)Nc1ccc(OC)c(C(N)=O)c1O)=C\CC[C@@]1(C)O[C@@H]21 | 47.2% |
| COc1ccc(-c2[nH]c3ccccc3c2C=C(C#N)C#N)cc1 | 35.5% |
| COC(=O)/C=C/c1cc(OC(C)=O)c2c(c1)C(C(=O)OC)C(c1ccc(OC(C)=O)c(OC(C)=O)c1)O2 (stereo not drawn) | 44.7% |
| Nc1cc(N)c(S(=O)(=O)O)cc1N=Nc1cc([N+](=O)[O-])ccc1O | 102% |
| CC1CCN(CCCCCOc2ccc3oc4ccccc4c(=O)c3c2)CC1 | 71.4% |
| CCOC(=O)C1=C(C)n2nc(CC#N)c(C#N)c2NC1c1ccc(Cl)cc1 (stereo not drawn) | 123% |
| Cc1cccc(C)c1NCc1nnc(-c2ccco2)o1 | 123% |

| Compound | growth |
| --- | --- |
| COC(=O)/C=C1\SC(=Nc2cccc(Cl)c2)N(CCc2c[nH]c3ccccc23)C1=O | 73.4% |
| COc1ccc(C(C)c2cc(OC)c(OC)c(OC)c2)cc1 (stereo not drawn) | 67.5% |
| CCO/C=N/S(=O)(=O)c1cc2c(cc1Cl)NC=NS2(=O)=O | 101% |
| COc1ccc([C@H]2[C@@H](F)C(=O)N2c2cc(OC)c(OC)c(OC)c2)cc1F | 64.4% |
| O=C(CN1N=C(c2ccc(F)cc2)CCC1=O)Nc1nccs1 | -95.6% (active) |
| Nc1cc(N)nc(SCC(=O)O)n1 | 98.2% |
| CCOC(=O)NCCc1nc2c([nH]1)c(=O)n(C)c(=O)n2C | 100% |
| CC1(c2ccccc2Cl)NC(=O)NC1=O (stereo not drawn) | 90% |
| C=C1C(=O)O[C@H]2[C@H]1CC/C(COC(=O)n1ccnc1)=C\CC[C@@]1(C)O[C@@H]21 | 94.7% |
| COc1ccccc1-c1ccc2nc(NC(=O)Nc3cc(C(F)(F)F)cc(C(F)(F)F)c3)sc2c1 | 9.11% (active) |
| O=C1NC(SCc2ccc(F)cc2)=N/C1=C/c1cccc(OCc2ccc(Cl)cc2)c1 | -5.9% (active) |
| O=C(CCc1nnc2sc(OCc3ccccc3)nn12)c1nc2ccc([N+](=O)[O-])cc2[nH]1 | 131% |
| Nc1c(C(=O)Nc2ccccn2)sc2nc3c(cc12)CCCC3 | 97.5% |
| Cc1nnc(/N=C2\NC(=O)/C(=C/c3ccsc3)S2)s1 | 96.7% |
| Cc1cc(Nc2nc(SCc3ccc(C(=O)Nc4ccc(F)cc4N)cc3)nn3cccc23)n[nH]1 | 48.8% |
| Oc1c(CCl)cc(Cl)cc1Cc1cc(Cl)cc(Cc2cc(Cl)cc(CCl)c2O)c1O | 17.7% |
| COc1ccc(C2N(c3cc(OC)c(OC)c(OC)c3)C(=O)C2(F)F)cc1F (stereo not drawn) | 106% |
| COc1cc2c(cc1OC)C(Sc1ccc(Cl)cc1)c1c(nc(N)c(C#N)c1N)O2 (stereo not drawn) | -12.6% (active) |

Tested on: ACHN renal
Assay: as above
Conditions: 10 µM unless noted

| Compound | growth |
| --- | --- |
| COc1ccc2c(c1)OC13Oc4cc(OC)ccc4C=C1CCCCC3=C2 | 104% |
| C/C(=N/Nc1nc2ccccc2n1C)c1ccccn1 | 10.3% |
| Cc1nc2sc(C(=O)Nc3cccc4ccccc34)c(N)c2cc1C(C)O (stereo not drawn) | 42.8% |
| N#Cc1c(-c2ccc(F)cc2)c(C#N)c2c(C#N)c(N)nn2c1N | 95.7% |
| CCOc1ccc(C2N(c3cc(OC)c(OC)c(OC)c3)C(=O)C2(F)F)cc1 (stereo not drawn) | 55.3% |
| CCOc1ccccc1C(=O)/C=C/c1cc2ccccc2[nH]c1=O | -5.01% (active) |
| Cc1ccc(C2=N[C@H]3CCC[C@@H]3N(c3ccccc3)C(C(Cl)Cl)=N2)cc1 | 98% |
| COc1cc(/C=C/CO)cc(OC)c1O[C@@H]1O[C@H](CO)[C@@H](O)[C@H](O)[C@H]1O | 109% |
| COc1ccc(C(=S)c2cc(OC)c(OC)c(OC)c2)cc1OC(=O)CCl | 41.9% |
| O=C1CCC23OC(c4ccccc4N12)C(O)C(O)C3O (stereo not drawn) | 109% |
| COc1cc(/C=C/C(=O)c2cccs2)ccc1OCc1ccc(Cl)nc1 | 102% |
| O=c1c2ccccc2oc2ccc(OCCCCCN3CCCCCC3)cc12 | 103% |
| C=C1C(=O)O[C@H]2[C@H]1CC/C(COC(=O)NCC(=O)Nc1ccc(OC)c(C(N)=O)c1O)=C\CC[C@@]1(C)O[C@@H]21 | 75.3% |
| COc1ccc(-c2[nH]c3ccccc3c2C=C(C#N)C#N)cc1 | 43% |
| COC(=O)/C=C/c1cc(OC(C)=O)c2c(c1)C(C(=O)OC)C(c1ccc(OC(C)=O)c(OC(C)=O)c1)O2 (stereo not drawn) | 34.4% |
| Nc1cc(N)c(S(=O)(=O)O)cc1N=Nc1cc([N+](=O)[O-])ccc1O | 109% |
| CC1CCN(CCCCCOc2ccc3oc4ccccc4c(=O)c3c2)CC1 | 95.3% |
| CCOC(=O)C1=C(C)n2nc(CC#N)c(C#N)c2NC1c1ccc(Cl)cc1 (stereo not drawn) | 90.8% |
| Cc1cccc(C)c1NCc1nnc(-c2ccco2)o1 | 101% |

| Compound | growth |
| --- | --- |
| COC(=O)/C=C1\SC(=Nc2cccc(Cl)c2)N(CCc2c[nH]c3ccccc23)C1=O | 63.9% |
| COc1ccc(C(C)c2cc(OC)c(OC)c(OC)c2)cc1 (stereo not drawn) | 37% |
| CCO/C=N/S(=O)(=O)c1cc2c(cc1Cl)NC=NS2(=O)=O | 112% |
| COc1ccc([C@H]2[C@@H](F)C(=O)N2c2cc(OC)c(OC)c(OC)c2)cc1F | 32.7% |
| O=C(CN1N=C(c2ccc(F)cc2)CCC1=O)Nc1nccs1 | 107% |
| Nc1cc(N)nc(SCC(=O)O)n1 | 109% |
| CCOC(=O)NCCc1nc2c([nH]1)c(=O)n(C)c(=O)n2C | 110% |
| CC1(c2ccccc2Cl)NC(=O)NC1=O (stereo not drawn) | 108% |
| C=C1C(=O)O[C@H]2[C@H]1CC/C(COC(=O)n1ccnc1)=C\CC[C@@]1(C)O[C@@H]21 | 82.8% |
| COc1ccccc1-c1ccc2nc(NC(=O)Nc3cc(C(F)(F)F)cc(C(F)(F)F)c3)sc2c1 | 8.64% (active) |
| O=C1NC(SCc2ccc(F)cc2)=N/C1=C/c1cccc(OCc2ccc(Cl)cc2)c1 | -53.7% (active) |
| O=C(CCc1nnc2sc(OCc3ccccc3)nn12)c1nc2ccc([N+](=O)[O-])cc2[nH]1 | 97% |
| Nc1c(C(=O)Nc2ccccn2)sc2nc3c(cc12)CCCC3 | 69.8% |
| Cc1nnc(/N=C2\NC(=O)/C(=C/c3ccsc3)S2)s1 | 106% |
| Cc1cc(Nc2nc(SCc3ccc(C(=O)Nc4ccc(F)cc4N)cc3)nn3cccc23)n[nH]1 | 21.1% |
| Oc1c(CCl)cc(Cl)cc1Cc1cc(Cl)cc(Cc2cc(Cl)cc(CCl)c2O)c1O | 22.7% |
| COc1ccc(C2N(c3cc(OC)c(OC)c(OC)c3)C(=O)C2(F)F)cc1F (stereo not drawn) | 60.8% |
| COc1cc2c(cc1OC)C(Sc1ccc(Cl)cc1)c1c(nc(N)c(C#N)c1N)O2 (stereo not drawn) | -66.9% (active) |
